Measured values: PubChem BioAssay AID1508600 (Functional Genomics Laboratory (NCATS/FGL), 2020)
Screen size: about 53,000 sequences; about 3,700 (7%) were called active.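 The calls were made as follows: active = gene knockdowns whose robust z-score for IL-1 alpha signal is at least 2 or at most -2, so actives lie on both sides; inactive = the rest.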 This excerpt belongs to a sample that is enriched for actives.

Test: Components of the Cytosolic LPS Sensing Pathway: Gene Identification via Genome-wide siRNA Screen;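 also: robust z of the log signal after scaling to non-targeting control siRNA wells of the plate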
Conditions: RAW264.7 macrophages, IL-1a HTRF, actives lie on both sides, screened at 100 nM (by protocol), cells primed 5 h with Pam3CSK4 first
Procedure, shortened: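 IL-1a HTRF of supernatants after 24 hour LipidA transfection of Pam3CSK4-primed (5 hours) RAW264.7 cells, 48h post-siRNA transfection (100 nM). Scores: percent of plate negative-control median, then log-based robust z-score.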
In the case of GGACAAAGGCUGUAUUUUCTT against Tgm3, the z-score is reported as -1.07 (inactive). In the case of GCCUGCCUACGAGAUCAACTT against Mgp, the z-score is reported as -0.0804 (inactive). For GGUUUUGAGCAAAAUUCUATT against Nrd1, the z-score was 0.985 (inactive). With CCUAUAGCAGUGGUUUUCATT against Ece2 the z-score was 2.22 (active). In the case of GGAACUCUCAAGAGAGAAUTT against Dnajc14, the z-score is reported as 0.233 (inactive). With GCAUAAGCCACACCCUCUGTT against Cops7a the z-score was 1.03 (inactive). For CCUCACCAGGUAAAUUUUUTT against Ro60, the z-score was -1.25 (inactive). With GGAUCUUCUGGAUAGAAUGTT against Prc1 the z-score was 1.16 (inactive). For GCAGUUUGUGGAUAUGUCATT against Treh, the z-score was 0.604 (inactive). With GGGUCAAUCAGAAGCUAGGTT against Creb3l4 the z-score was -0.573 (inactive). In the case of GGUCAGCAUUUGCUAUGAATT against Tmsb15l, the z-score is reported as -2.02 (active). With GGAAAUAUCCUAAACAGAATT against Gdpd2 the z-score was -0.864 (inactive). For GCAUUACACUGUUAAUGUUTT against Gopc, the z-score was -0.138 (inactive). In the case of GGAACGAACUCAUUAAAACTT against Abhd3, the z-score is reported as -0.736 (inactive). For GGAGUUUGCCAGUCAGAUCTT against Ralgps1, the z-score was -2.11 (active). With GGUGCAUGUCUUCAUCCACTT against Rnase12 the z-score was 3.04 (active). In the case of GCUAAGUCGGAGCAGUUUUTT against Clba1, the z-score is reported as 2.07 (active). In the case of GGAAAUAGAUUUUCAGCUCTT against Dnase2b, the z-score is reported as 0.138 (inactive). In the case of CCUUCUGGAGUACAUAUCCTT against Trip6, the z-score is reported as 0.16 (inactive). For GCACAGAGUCUAGUGUUUATT against Ube2j2, the z-score was 0.325 (inactive). In the case of GCUCGAGUACCUGUACCUATT against Elfn1, the z-score is reported as 3.11 (active). For CGAACGAUUGAAGAUUUCUTT against Nat3, the z-score was 2.81 (active). With CGGGACACUUGAAUUGGCUTT against Frmd4a the z-score was -2.25 (active). With GCCGUCUACCCUGAUAACATT against Cp the z-score was 0.67 (inactive). With GGUUCAAGGAUGAAUUAGATT against Trappc6b the z-score was -2.03 (active). With GGAGUGUAGUAAAUGUACCTT against Ppp1r13b the z-score was 3.97 (active). With GGCCAAAUGGAAUAAGAAGTT against Wdr59 the z-score was 0.774 (inactive). With “GGACAACUCAGAUUGGACUTT against Adprhl2” the z-score was -1.22 (inactive). For CCAGAAUGUAAACUUGGUCTT against Trpv6, the z-score was 0.0508 (inactive). In the case of GCGUAGGUUACGUUCAAGGTT against Ermard, the z-score is reported as 2.74 (active). For GCCAGGUGGAACCAAGUAUTT against Zcchc17, the z-score was -1.67 (inactive). For GCUGAGGCAUAAAAACGAGTT against Atad3a, the z-score was -0.643 (inactive). With GGCCAGAGUAUCGAUGUUCTT against Slc25a14 the z-score was -0.566 (inactive). For GGUUUUUGUUAAGGUCAAUTT against Abca16, the z-score was 0.209 (inactive). With CCUAGUGUGUUAAUUGUAATT against Ric1 the z-score was -1.28 (inactive). With GGUGAUAUCUUUCCAUCUUTT against Wiz the z-score was -0.176 (inactive). In the case of GCAAGACGGUGAUUGUAACTT against Pck2, the z-score is reported as -0.243 (inactive). With GCUCUAGAAAGUUACAGAUTT against Crtam the z-score was 0.317 (inactive). For GGGACAAUUCAGGAUGGAGTT against Ift88, the z-score was 0.0559 (inactive). In the case of GGGUUCAGAGGUCAUCAACTT against Lin37, the z-score is reported as -1.95 (inactive). With GCCAAUGAGAGUAGGAAAGTT against Elovl3 the z-score was 1.43 (inactive). In the case of GCCUUUGUGAGGAUUAAACTT against Fam83f, the z-score is reported as -0.000611 (inactive). In the case of CCCACCACAAGCUAAUACATT against Ubac1, the z-score is reported as -0.0826 (inactive). With CCAUUGCAUAUUUAGUAGCTT against Sox11 the z-score was -0.765 (inactive). For GAUUUGGUGUCUGCCGAGATT against Prrt1, the z-score was 1.73 (inactive). With GGAGAAGUCAUUGUUUUUGTT against Klhdc2 the z-score was -0.493 (inactive). In the case of CCCUCUUAGUAACUGGCUCTT against Cdhr4, the z-score is reported as -0.0846 (inactive). In the case of CCCACCUUCAAGCAAGAACTT against Ifnk, the z-score is reported as -2.51 (active). For CCACUGUUACCAUUAUAAUTT against Pramel4, the z-score was -0.594 (inactive). In the case of GGCAUCCUGUUGAAACUGATT against Vezt, the z-score is reported as -0.962 (inactive). In the case of GGGUGUGAAAGUCAAUAAATT against 4930591A17Rik, the z-score is reported as 1.02 (inactive). In the case of CCCUUUCAACCAUUAAGCUTT against Kcns2, the z-score is reported as 0.243 (inactive). In the case of GCUCUGUUGGAAAGGUUUATT against Exosc6, the z-score is reported as 0.0305 (inactive). With GGAGAAGAAGUGCUUCCCUTT against Gls2 the z-score was -2.81 (active). For CCAACAUCCUUAAGCGGCUTT against Lonp1, the z-score was -0.161 (inactive). For CCUGAAGAAAGAAUCCCUATT against Nobox, the z-score was 0.241 (inactive). For GCUUCGAGUUACAAUGUCATT against Fbxw15, the z-score was -0.912 (inactive). With GGACACAGAAUGUUCUUGGTT against Rps3 the z-score was 0.029 (inactive). For GGACUUCUUCGAUUGUUCUTT against Chchd1, the z-score was 0.475 (inactive). For GGAGAGUAUGGACAGUAUUTT against Pgc, the z-score was 2.96 (active). In the case of CGAUUGCUAAGGUGUUUGATT against Sfmbt1, the z-score is reported as -0.45 (inactive). With CCUUGAGUACUUAUUGCGUTT against Chac1 the z-score was 0.934 (inactive). In the case of GCUAUGUAAGACAUUUAACTT against Ccdc162, the z-score is reported as 1.6 (inactive). For GCGAAAUCAACAGUCAAUUTT against Ep300, the z-score was 0.458 (inactive). For GGUCAAUAUCCUCGGACAUTT against Hsd17b13, the z-score was -0.386 (inactive). For GGAGAGAUCAUACACUUUGTT against BC048679, the z-score was 0.43 (inactive). In the case of GCUGAGACCCAGAUGCAAUTT against Mal, the z-score is reported as 0.858 (inactive). For GCUGCUUAAGUACAUCAGATT against Grm4, the z-score was -0.401 (inactive). In the case of GGAAAGAUUCAAAGAACCUTT against Rpia, the z-score is reported as 1.45 (inactive). In the case of GGCAUGUAAUGAAUUCACATT against Pbx3, the z-score is reported as -2.14 (active). For GCUUCUAAUUGGAGAUUGCTT against Bex3, the z-score was -1.39 (inactive). For CCUCAAUUAUACCAAGAUUTT against Mapre3, the z-score was -1.28 (inactive). In the case of AGGACUAGGGAUCCUAAUUTT against Ubl5, the z-score is reported as -0.74 (inactive). In the case of GGACUAUGCCAAUGUCAGATT against Zfp763, the z-score is reported as 0.0585 (inactive). In the case of GGGAAUUUUUGUGGGUGAATT against Bbs2, the z-score is reported as -0.541 (inactive). For GGCGAAAGUGCUUUUCCUGTT against Gbp8, the z-score was 1.03 (inactive). For GGUUUGAAAUAUUGUGGAUTT against Spdye4b, the z-score was -1.23 (inactive). With GGAAUUCUCUCAGCAGAAGTT against 1110038F14Rik the z-score was -2.17 (active). In the case of GGCCAUCACUAAAUAAUGGTT against Ctdspl2, the z-score is reported as -0.123 (inactive). For GAUUCUUGUCGCUCAUAGCTT against Vmn1r52, the z-score was -0.535 (inactive). In the case of GGAAGAAGUCAGAUGUGGATT against Radil, the z-score is reported as -0.315 (inactive). In the case of GGUAUUUUGAUGUUGGACUTT against Hhat, the z-score is reported as 0.989 (inactive). For GGACAAUGAAGGAAUUGAUTT against Mdm4, the z-score was -0.579 (inactive). For CCCGAAAGACAUGUAUUCGTT against Mrps18b, the z-score was -0.38 (inactive). In the case of GGAAGACACUCCUCUGCUCTT against Oca2, the z-score is reported as 1.63 (inactive). For CGGCUAAGGAAAAAUGUGATT against Nr1h4, the z-score was -1.26 (inactive). In the case of GGUGGGUCAAUGAUCCAGGTT against Fabp9, the z-score is reported as -2.11 (active). For CCAAUAACUCUAAAUAGGCTT against Trhr, the z-score was 0.308 (inactive). In the case of GCUAAGCACAAUGUGUACATT against Dus4l, the z-score is reported as -0.633 (inactive). In the case of GGGAGCCAAUGAAAUCAAGTT against Hmbox1, the z-score is reported as 3.31 (active). With GGAAAGUGAAAGUUAGUUUTT against Cbx6 the z-score was 0.244 (inactive). With GGAUGUGUCAGAAAAGUUATT against Lars2 the z-score was 0.641 (inactive). With GGCCAAAGCCAGAAUCUCATT against Zfp281 the z-score was 3.07 (active). For GAGAGGGCAUAAUGGUUUUTT against H3c3, the z-score was 4.58 (active). In the case of AUAGUGGAACCCUUUGUACTT against Olfr1195, the z-score is reported as -0.832 (inactive). With AUUGGACUUCUACAUGGCUTT against Olfr207 the z-score was 1.43 (inactive). For UGGACUUGCUUCUCACAUCTT against Olfr694, the z-score was -2.22 (active). In the case of GCACUAAAUCCUUUGAUAUTT against Olfr307, the z-score is reported as 1.08 (inactive). In the case of GGAUACAAAUCCAGAUUCUTT against Pex26, the z-score is reported as -0.982 (inactive). For CCACCCACUAAACCUAAAUTT against Pcolce, the z-score was 0.136 (inactive). With GGGACUCAGAAUCCACACUTT against Olfr1046 the z-score was 1.91 (inactive). For “GGGCUGUUUGUAGCAGAUUTT against Olfr1279”, the z-score was -1.12 (inactive). With GCGUGGUGUAUUUGAAUCATT against Ch25h the z-score was 2.31 (active). For GCAGGUACUGCGCUAUUAUTT against Atp13a2, the z-score was -0.766 (inactive). With CCAUUUACCUCAUAGGACCTT against Crb3 the z-score was -0.239 (inactive). In the case of GGAGAACAAGGCAAAAGAATT against Mindy4, the z-score is reported as -0.945 (inactive). For GGAUUGUCAGAGAAAGAGATT against Syt3, the z-score was -0.751 (inactive). With CCAUGGCCUAGAGCUGGAUTT against Unc5cl the z-score was 0.315 (inactive).
